Compounds without any hit were thinned out: in the full panel of roughly 83,000, 20% have a hit.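 Growth was measured after 48 h exposure to one concentration of compound in 96-well plates. Values under 10 count as active.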 Unmarked numbers belong to inactive results. The source made the active and inactive calls.
Experiments:
Assay in all cases: NCI-60 one-dose screen, 48 h (100 = growth as untreated, 0 = no growth, -100 = all killed)
Conditions in all cases: 10 µM unless noted
[1] = tested on: HCT-15 colon
[2] = tested on: HT29 colon
[3] = tested on: SNB-75 CNS
[4] = tested on: SNB-19 CNS
[5] = tested on: U251 CNS
[6] = tested on: PC-3 prostate
[7] = tested on: SK-MEL-5 melanoma
[8] = tested on: UACC-62 melanoma
[9] = tested on: LOX IMVI melanoma
[10] = tested on: SK-MEL-28 melanoma

Row | Compound | growth [1] | growth [2] | growth [3] | growth [4] | growth [5] | growth [6] | growth [7] | growth [8] | growth [9] | growth [10]
1 | C#Cc1nc(/C=C/CCCCCCC(=O)NO)cs1 | 77% | 54.2% | -17.1% (active) | 86.1% | 63.2% | 72.8% | 63.2% | 45.8% | -84.2% (active) | 75.4%
2 | C#CCn1cc(/C=N/Nc2nc(-c3ccc(Br)cc3)cs2)c2ccccc21 | 95.3% | 104% | 95.4% | 96.6% | 101% | 91.7% | 98.7% | 91.5% | 94.4% | 103%
3 | CC(Nc1ncnc2ccc(-c3cnc4cnccn34)cc12)c1ccccc1 (stereo not given) | 67.7% | 71.1% | 80.9% | 56.8% | 76.1% | 63.8% | 18.1% | 53.9% | 58.1% | 78.7%
4 | O=C(CCl)Nc1ccc(NC(=O)c2cc(Cl)ccc2O)c(Cl)c1 | 25.9% | 64.6% | 77.1% | 80% | 42.8% | 87.1% | 57.8% | 56.4% | -88.1% (active) | 88.5%
5 | COC(=O)c1cccc(NC2=C(Cl)C(=O)c3nc(C)ccc3C2=O)c1 | 51.6% | 110% | 119% | 92.2% | 106% | 85.4% | 97.9% | 95.4% | 10.2% | 93.6%
6 | Cn1cc(-c2nn3cc(-c4ccncc4)nc3s2)c2cc(Br)ccc21 | 18% | 4.54% (active) | 45.9% | 81.7% | 54.7% | 30.2% | 57.9% | 61.5% | 52.5% | 94.2%
7 | O=C1Nc2ccccc2/C1=C/c1ccc(OCC(=O)c2ccccc2)cc1 | 96.8% | 117% | 73.8% | 94.6% | 100% | 82.9% | 97.7% | 87.1% | 94.5% | 100%
8 | O=C(CN1CCN(c2cc(=O)[nH]c3ccc(F)cc23)CC1)N(c1ccccc1)c1ccccc1 | 97.7% | 110% | 71.3% | 93.4% | 107% | 96.5% | 100% | 98% | 101% | 111%
9 | COc1ccc(C(C)=C(c2ccc(OCCN3CCCCCC3)cc2)c2ccc(OCCN3CCCCCC3)cc2)cc1 | -82.1% (active) | -49.9% (active) | -12% (active) | -51.7% (active) | -77.9% (active) | -54.6% (active) | -92% (active) | -65.2% (active) | -84% (active) | -89.3% (active)
10 | Cc1ccc(CSC2=C(Cl)CN(c3ccc(Cl)cc3)C2=O)cc1 | 99.2% | 116% | 103% | 93.5% | 101% | 107% | 99.8% | 94.7% | 33.9% | 104%
11 | CS(=O)(=O)c1ccc(/C(=N/N=C(N)N)c2ccc(F)cc2)cc1 | 74.9% | 91.5% | 94.6% | 63% | 67.2% | 73.9% | 82.8% | 74.6% | 54.4% | 95.5%
12 | COc1ccc(-c2c(C(N)=O)c(N)n(Cc3nc4ccccc4[nH]3)c(=O)c2C#N)c(OC)c1 | 98.4% | 113% | 88.3% | 98.7% | 97.2% | 97.4% | 97.3% | 91.6% | 96.4% | 109%
13 | CCCNNC(=O)c1ccc(-c2ccc(NC(=O)CCCCCCC(=O)N[C@H](C(=O)N3C[C@H](O)C[C@H]3C(=O)N[C@@H](C)c3ccc(-c4scnc4C)cc3)C(C)(C)C)cc2)cc1 | 97.5% | 5.44% (active) | 55.1% | 28.6% | 17.1% | 37.2% | -0.921% (active) | -5.46% (active) | -41.8% (active) | 23.9%
